Only some compounds are listed: those with a hit (about 1.5% of all), similar ones and a draw of the others.
EBV gp42 inh: Epstein-Barr virus gp42 inhibitors, primary screen, biochemical, uHTS, fluorescence polarization; Fluorescence polarization binding assay, mP read-out; inhibition, % (tested at 21.74 µM); 220,000 compounds, 0.42% hits; AID 1085, 2008; in the data active = inhibition above about 50%
Target sequence (Q1HVG2 whole entry, looked up): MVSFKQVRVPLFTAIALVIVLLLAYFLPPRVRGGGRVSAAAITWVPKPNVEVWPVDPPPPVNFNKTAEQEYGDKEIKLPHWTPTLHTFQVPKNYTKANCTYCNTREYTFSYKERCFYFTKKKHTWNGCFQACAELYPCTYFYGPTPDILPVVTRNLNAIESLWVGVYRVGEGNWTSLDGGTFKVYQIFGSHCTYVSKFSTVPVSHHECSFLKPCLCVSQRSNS
E coli Lon inh: inhibitors of E. coli Lon protease, primary screen, biochemical, fluorescence polarization; purified E. coli Lon protease; inhibition, % at 7.94 µM; 360,000 compounds, 0.42% hits; in the data active = inhibition above about 13%, passing the limit was not always enough;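 note: 0% = enzyme with probe and DMSO and 100% = no enzyme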
Bcl-xL primary: inhibitors of human Bcl-xL, primary screen, biochemical, fluorescence polarization, HTS; inhibition, % at 10.9 µM; 320,000 compounds, 0.7% hits; AID 2129, 2009; GST-Bcl-xL / FITC-Bim BH3 peptide fluorescence polarization;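 active = inhibition above the mean of all tested compounds plus 3 SD, cutoff set per campaign, cut at about 30% in these data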;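 note: 0% = DMSO wells and 100% = unlabeled Bim-BH3 peptide competitor; inhibitors lower millipolarization by displacing the labeled peptide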
MCL1-BIM inh: inhibitors of MCL1 binding to BIM-BH3, primary screen, biochemical, fluorescence polarization; Induced myeloid leukemia cell differentiation protein Mcl-1 (Homo sapiens), Q07820; inhibition, % at 10.9 µM; AID 2057, 2009; GST-MCL1 / FITC-Bim-BH3 fluorescence polarization; 320,000 compounds, 0.68% hits;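 active = inhibition above the mean inhibition of all tested compounds plus 3 SD, set per campaign, cut at about 40% in these data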;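 note: 0% = DMSO wells and 100% = unlabeled Bim-BH3 peptide control; higher means more loss of mP so more displacement of Bim peptide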
Target sequence (Q07820 whole entry, looked up): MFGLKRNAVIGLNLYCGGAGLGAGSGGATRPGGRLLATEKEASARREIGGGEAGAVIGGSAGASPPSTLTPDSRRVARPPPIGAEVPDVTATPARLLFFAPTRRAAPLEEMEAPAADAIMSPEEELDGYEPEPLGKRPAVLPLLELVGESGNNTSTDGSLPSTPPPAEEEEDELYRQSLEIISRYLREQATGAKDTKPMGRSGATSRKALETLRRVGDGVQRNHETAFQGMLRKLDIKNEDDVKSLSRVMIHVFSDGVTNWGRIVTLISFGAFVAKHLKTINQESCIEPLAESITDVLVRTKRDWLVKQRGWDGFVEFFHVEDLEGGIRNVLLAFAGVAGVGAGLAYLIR
GLD-1 RNA inh: GLD-1/TGE RNA complex disruptors, primary screen, biochemical, fluorescence polarization; Female germline-specific tumor suppressor gld-1 (Caenorhabditis elegans), Q17339; purified GLD-1 + fluorescein TGE RNA; inhibition, % at 5.96 µM; 320,000 compounds, 0.44% hits; AID 2280, 2010;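 active = percent inhibition above a per-plate cutoff, the plate mean of test compounds plus 3 SD, cut at about 30% in these data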;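 note: 0% = DMSO wells with GLD-1 and probe and 100% = wells lacking GLD-1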
MEX-5 binding: MEX-5 zinc finger RNA-binding disruptors – biochemical, C. elegans, fluorescence polarization, MLPCN library, primary screen; Zinc finger protein mex-5 (Caenorhabditis elegans), Q9XUB2; MEX-5/FITC-TCR2 RNA binding; hits give low values; activity score (negative = inhibition of binding), % at 10 µM; AID 1832, 2009; 300,000 compounds, 0.38% hits;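 active = inhibition past about -25% in most replicates, and total fluorescence under double the plate's negative control median, limit read from the data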;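 note: 0% = DMSO and -100% = 5 µM competing unlabeled TCR2 RNA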
GLD1 RNA confirm: GLD-1/TGE RNA binding inhibitors, retest, confirmation, biochemical, fluorescence polarization, triplicate; shares compounds with GLD-1 RNA inh; GLD-1/FL-TGE RNA fluorescence polarization; inhibition, % at 5.96 µM; 550 compounds, 10% hits; AID 2459, 2010;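 active = average inhibition across triplicates above the hit cutoff set in the primary screen, cut at about 32% in these data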;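 note: 0% = GLD-1 with RNA probe and DMSO and 100% = wells lacking GLD-1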
eLon confirm: E. coli Lon protease inhibitor retest, confirmation, biochemical, fluorescence polarization; purified E. coli Lon; 1,400 compounds, 31% hits; inhibition, % at 7.94 µM; shares compounds with E coli Lon inh; in the data active = inhibition above about 16%;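 note: 0% = enzyme with probe and DMSO and 100% = no enzyme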
Numbers without * were called inactive; / = no result given.

SMILES | EBV gp42 inh | E coli Lon inh | Bcl-xL primary | MCL1-BIM inh | GLD-1 RNA inh | MEX-5 binding | GLD1 RNA confirm | others
O=C(Cc1ccccc1)NNS(=O)(=O)c1ccccc1[N+](=O)[O-] | / | -9 | 0 | -4 | -4 | -2 | /
Cc1nc2c3ccccc3nc(NNC(=O)CCC(=O)NC3CCCC3)n2n1 | -2 | 3 | 3 | 13 | 2 | -2 | /
C=CCn1c(CCNC(=O)c2cccs2)nnc1SCC(=O)c1ccc(Cl)cc1 | 0 | -1 | -2 | -1 | 86* | 0 | 8
Cc1ccccc1Nc1nc(N)[nH]c(=O)c1N=O | / | 26* | / | / | / | / | / | eLon confirm=-6
COc1ccc(NC(=O)c2ccc(CNc3c(N4CCCC4)c(=O)c3=O)cc2)cc1Cl | -11 | 6 | 6 | 6 | 1 | 3 | /
Nc1ccccc1C(=O)Nc1cccc2ccccc12 | / | 9 | / | / | / | 2 | /
c1ccc2sc(N3CCN(Cc4nnnn4CC4CCCO4)CC3)nc2c1 (stereo unspecified) | -5 | -3 | -1 | 1 | 0 | -2 | /
CCOC(=O)C1CC(=O)c2cc(OC)c(OC)cc2C1 (stereo unspecified) | -12 | -8 | -1 | -1 | 60* | 1 | 1
O=C(Cc1ccsc1)OCC(=O)c1ccccc1 | / | -9 | / | / | 0 | / | /
CN(CC(=O)Nc1n[nH]c(=S)s1)S(=O)(=O)c1cccc2cccnc12 | / | -15 | -4 | -10 | 112* | -9 | 0
CC(C)OCCCNC(=O)c1ccc(Br)cc1 | 4 | 6 | 2 | 4 | -1 | 0 | /
CCn1cc(C(=O)Nc2ncccc2O)c(=O)c2cc(F)c(N3CCN(C(=O)c4ccco4)CC3)cc21 | / | 4 | 6 | 10 | 7 | / | /
Cn1c(-c2ccccc2)c(CCO)c2ccccc21 | 10 | 32* | 6 | 6 | 3 | -1 | / | eLon confirm=-7
CCNC(=O)CC1SC(=Nc2ccc(C)c([N+](=O)[O-])c2)N(C)C1=O (stereo unspecified) | / | -8 | 5 | -1 | 31* | -4 | 1
CCOC(=O)NC(=O)/C(C#N)=C\Nc1ccc(Cl)cc1Cl | -1 | 1 | 2 | 0 | 2 | -1 | /
COc1ccc(/C=C(/NC(=O)c2ccccc2)C(=O)N2CCOCC2)cc1OC | / | -7 | -3 | 3 | 12 | -2 | /
O=C(CCN1C(=O)S/C(=C\c2ccccc2)C1=O)Nc1ccc(O)cc1C(=O)O | / | 19* | 3 | 5 | -3 | -7 | / | eLon confirm=5
CO/N=C\Cc1oc(=O)c(NC(=O)c2ccccc2)cc1C(=O)OC | -23 | 7 | 36* | 34 | 37* | 0 | -10
CCCCN(C(=O)NC(=O)Nc1ccccc1OC)S(C)(=O)=O | -12 | 20* | 2 | 4 | -10 | 2 | / | eLon confirm=5
Cc1c([N+](=O)[O-])nnn1-c1cc(Cl)cc(Cl)c1 | -10 | 28* | 4 | -1 | -7 | 3 | / | eLon confirm=1
CSCCC(C(=O)Nc1c(C)cccc1C)N(Cc1ccccc1)Cc1ccccc1 (stereo unspecified) | / | 1 | / | / | / | / | /
O=C(NNC(=O)C1CC1)c1ccccc1[N+](=O)[O-] | / | -2 | / | / | / | / | /
C=CCN1C(=O)N/C(=C/c2ccc(C)o2)C1=O | -7 | 12 | 16 | 24 | 42* | -4 | -14
CCOC(=O)CSc1nnc(CSc2nc(C)cc(C)n2)n1Cc1ccco1 | 6 | 2 | 9 | 10 | 36* | -3 | 2
O=[N+]([O-])c1c(Nc2ccccn2)cc(Cl)c2nonc12 | -14 | 52* | -9 | -39 | 43* | 0 | 3 | eLon confirm=-8
SMILES | EBV gp42 inh | E coli Lon inh | Bcl-xL primary | MCL1-BIM inh | GLD-1 RNA inh | MEX-5 binding | GLD1 RNA confirm | others
Cc1ccc(C(=O)N/C(=C\c2ccco2)C(=O)NCCN2CCOCC2)cc1 | / | 13 | 3 | 1 | 7 | 0 | /
NNC(=O)c1cc(C23CC4CC(CC(C4)C2)C3)nc2ccccc12 | / | -1 | 1 | 1 | 60* | -1 | -8
O=C(O)c1ccc(N2CCCS2(=O)=O)cc1 | / | 0 | 7 | 3 | 14 | 4 | /
CCOC(=O)c1cc2c(ccn2C)n1CC(=O)N(Cc1ccccc1)c1ccc(F)cc1 | 0 | 11 | 9 | 13 | 37* | 0 | 47*
Cc1cccc(NC(=O)COC(=O)Cc2cccs2)c1C | / | -7 | 0 | -8 | 3 | -4 | /
CCCCC(Sc1nc(N)c(NC(=O)c2ccc(OCC)cc2)c(=O)[nH]1)C(=O)O (stereo unspecified) | -14 | -2 | 9 | 13 | 3 | -3 | /
OCCCc1nc2n(n1)C(c1ccccc1)C=C(c1ccccc1)N2 (stereo unspecified) | 24 | 1 | 24 | 28 | 19 | -7 | /
Cc1cc(C)c(NC(=O)C2CCN(S(C)(=O)=O)CC2)c(C)c1 | / | -4 | / | / | / | / | /
CC1=C(C(N)=O)S(=O)(=O)c2ccccc21 | 12 | 18* | 20 | 21 | 38* | -9 | 24 | eLon confirm=29*
O=C1c2cc(CO)cc(O)c2C(=O)c2c(O[C@@H]3OC(CO)[C@@H](O)[C@@H](O)[C@@H]3O)cccc21 (stereo partly specified) | / | 6 | 11 | 14 | 10 | -5 | /
COc1ccccc1NC(=O)COC(=O)c1ccccc1C(=O)N1CCN(c2ccccc2)CC1 | 13 | 24* | 42* | 44* | 33* | -5 | 4 | eLon confirm=5
CCOC(=O)c1cc2c(ccn2C)n1CC(=O)N(Cc1ccccc1)c1ccccc1 | 8 | 8 | 6 | 2 | 36* | 1 | 56*
CCN1C(=O)/C(=C/c2cn(-c3ccccc3)nc2-c2cccnc2)SC1=S | / | -14 | / | / | / | / | /
CS(=O)(=O)c1sc2nc(-c3cccs3)cc(-c3ccccc3)c2c1N | -29 | 20* | 23 | -3 | 53* | 2 | -14 | eLon confirm=-23
CN=C1S/C(=C/c2cn(CC(=O)OC)c3ccccc23)C(=O)N1C | -19 | -8 | -4 | -6 | -14 | 3 | /

Screening results (PubChem)
